# Several values for one entry are separate records, joined by “and”; a condition that tells them apart may be missing. Equal values may be shown once. Records with an inconclusive call do not appear. Entries that show only a call come without a potency. Some structures have more than one record in an assay (separate samples or runs), and their calls can disagree. Activity calls are given as the source filed them. Unless noted, calls follow the shape of the dose curve; as a rule, active = well fitted curve in the direction sought with a large enough effect in the repeat runs; inconclusive = weak or mixed curves; inactive = no such curve, though single readings can be large; an effect the other way counts as inactive or inconclusive.
# Tests used:
# [1] = qHTS assay to identify small molecule agonists of the hypoxia (HIF-1) signaling pathway - cell viability counter screen (AID 1224844; calls by dose curve; also: nearly all actives have a fitted effect of over 50% in size)
# Summary of the method: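 In this counter screen, HRE-bla ME-180 cell viability after 17 hrs of compound exposure at 37C was read by CellTiter-Glo luminescence, multiplexed with the beta-lactamase reporter measurement.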
# [2] = qHTS assay to identify small molecule agonists of H2AX (AID 1224845; active = well fitted activation curve with a large enough effect in the signal ratio in the repeat runs, not every such curve was filed as active; the % refers to the signal ratio)
# Summary of the method: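 Wild-type CHO-K1 cells plated overnight, then exposed 3 hr at 37C to compounds at 15 concentrations (0.76% DMSO). Lysed, then HTRF anti-pH2AX(S139)-cryptate/anti-H2AX-d2 detection after 24 hr at room temperature; emissions 665 and 620 nm.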
# [3] = qHTS assay to identify small molecule agonists of the hypoxia (HIF-1) signaling pathway (AID 1224846; active = well fitted activation curve with a large enough effect in the signal ratio in the repeat runs, not every such curve was filed as active; the % refers to the signal ratio)
# Summary of the method: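 ME-180 HRE-bla reporter cells; compounds in DMSO, 17 h at 37C; read-out beta-lactamase via CCF4-AM FRET.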
# [4] = qHTS assay to identify small molecule agonists of H2AX - cell viability counter screen (AID 1224847; calls by dose curve; also: nearly all actives have a fitted effect of over 30% in size; also: potency is read from the fitted curve at half-maximal effect)
# Summary of the method: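 Cytotoxicity counter screen in wild-type CHO-K1 cells: a 3 hr compound treatment at 37C across 15 concentrations, followed by CellTiter-Glo luminescence to gauge viable cells.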
# [5] = qHTS RealTime-Glo MT Cell Viability Assay in HepG2 cells - 24 hour (AID 1224867); also: nearly all actives have a fitted effect of over 50% in size
# Summary of the method: (§1)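 HepG2 suspension premixed with RealTime-Glo reagents is plated at 600 cells per well and left 5 h at 37 C/5% CO2. Compounds in DMSO then go in, and bioluminescence reflecting viable cell number is recorded over 40 h.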
# [6] = qHTS RealTime-Glo MT Cell Viability Assay in HEK293 cells - 32 hour (AID 1224868); also: nearly all actives have a fitted effect of over 50% in size; also: potency is read from the fitted curve at half-maximal effect
# Summary of the method: (§2)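 Reads taken at 0, 8, 16, 24, 32 and 40 h from the same wells. HEK293 cells (600/well) carried RealTime-Glo reagents from seeding, with compound added after a 5 h settle at 37 C.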
# [7] = A CellTox Green Cytotoxicity Assay to monitor cytotoxicity in HEK293 cells - 0 hour (AID 1224869); also: nearly all actives have a fitted effect of over 50% in size
# Summary of the method: (§3)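 Real-time, in one plate: 600 HEK293 cells/well with dead-cell DNA dye, pinned compound after 5 h, 37 C incubation over 40 h; viable cells give no appreciable fluorescence.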
# [8] = qHTS RealTime-Glo MT Cell Viability Assay in HepG2 cells - 40 hour (AID 1224870); also: nearly all actives have a fitted effect of over 50% in size
# Summary of the method: (§4)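 HepG2 cells mixed with RealTime-Glo MT reagents (NanoLuc plus cell-permeant prosubstrate) were seeded at 600 cells/well, incubated 5 h at 37 C/5% CO2, then pinned with compounds in DMSO; nonlytic luminescence tracked viability during 40 h treatment.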
# [9] = A CellTox Green Cytotoxicity Assay to monitor cytotoxicity in HEK293 cells - 40 hour (AID 1224871); also: nearly all actives have a fitted effect of over 45% in size; also: potency is read from the fitted curve at half-maximal effect
# Summary of the method: as §3
# [10] = qHTS RealTime-Glo MT Cell Viability Assay in HEK293 cells - 16 hour (AID 1224872); also: nearly all actives have a fitted effect of over 50% in size; also: potency is read from the fitted curve at half-maximal effect
# Summary of the method: as §2
# [11] = qHTS RealTime-Glo MT Cell Viability Assay in HepG2 cells - 8 hour (AID 1224873); also: nearly all actives have a fitted effect of over 55% in size
# Summary of the method: as §4
# [12] = qHTS RealTime-Glo MT Cell Viability Assay in HEK293 cells - 40 hour (AID 1224874); settings: RealTime-Glo luminescence; max response: stronger effect = lower value; also: nearly all actives have a fitted effect of over 50% in size; also: potency is read from the fitted curve at half-maximal effect
# Summary of the method: (§5)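 Kinetic, non-lysing viability readout. Seed HEK293 (600/well) with reagent, incubate 5 h at 37 C/5% CO2, pin 23 nL compound in DMSO, incubate at 37 C, read luminescence at 0, 8, 16, 24, 32, 40 h.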
# [13] = A CellTox Green Cytotoxicity Assay to monitor cytotoxicity in HEK293 cells - 24 hour (AID 1224875); also: nearly all actives have a fitted effect of over 45% in size
# Summary of the method: as §3
# [14] = A CellTox Green Cytotoxicity Assay to monitor cytotoxicity in HepG2 cells - 16 hour (AID 1224876); also: nearly all actives have a fitted effect of over 45% in size; also: potency is read from the fitted curve at half-maximal effect
# Summary of the method: (§6)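 Cytotoxicity was tracked as dead-cell DNA fluorescence in HepG2 cells treated with test compounds at 37 C; each time-point value comes from one kinetic series spanning 0, 8, 16, 24, 32 and 40 h.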
# [15] = qHTS RealTime-Glo MT Cell Viability Assay in HepG2 cells - 32 hour (AID 1224877); also: nearly all actives have a fitted effect of over 55% in size
# Summary of the method: as §1
# [16] = A CellTox Green Cytotoxicity Assay to monitor cytotoxicity in HepG2 cells - 24 hour (AID 1224878); also: nearly all actives have a fitted effect of over 45% in size; also: potency is read from the fitted curve at half-maximal effect
# Summary of the method: as §6
# [17] = A CellTox Green Cytotoxicity Assay to monitor cytotoxicity in HepG2 cells - 40 hour (AID 1224879); also: nearly all actives have a fitted effect of over 40% in size; also: potency is read from the fitted curve at half-maximal effect
# Summary of the method: as §6
# [18] = qHTS assay to identify small molecule antagonists of the estrogen related receptor (ERR) signaling pathway from Tox21 library (AID 1224848); also: nearly all actives have a fitted effect of over 50% in size; also: potency is read from the fitted curve at half-maximal effect
# Summary of the method: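 First, 2,000 ERR cells per well were plated and held 6 h at 37 C/5% CO2. Next, compounds in DMSO were pinned in and left 18 h at 37 C. Finally, ONE-Glo was added and luminescence read after 30 min at room temperature.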
# [19] = qHTS assay to identify small molecule agonists of the estrogen related receptor (ERR) signaling pathway from Tox21 library (AID 1224849; calls by dose curve; also: nearly all actives have a fitted effect of over 15% in size); settings: ERR reporter cell line, ONE-Glo luciferase, 18 h
# Summary of the method: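 Luciferase activity in ERR pathway reporter cells served as the agonist readout; exposure lasted 18 h at 37 C, with ONE-Glo detection after 30 min at room temperature.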
# [20] = qHTS RealTime-Glo MT Cell Viability Assay in HEK293 cells - 0 hour (AID 1224880)
# Summary of the method: as §5
structure (smiles),measurement,setting,value
O=C1NS(=O)(=O)c2ccccc21,Potency,[1],inactive
same,Potency,[2],inactive
same,outcome,[3],inactive
same,Potency,[4],inactive
same,Potency,[5],inactive
same,Potency,[6],inactive
same,Potency,[7],inactive
same,Potency,[8],inactive
same,Potency,[9],inactive
same,Potency,[10],inactive
same,Potency,[11],inactive
same,max response,[12],5.75% (inactive) [middle of 5 runs]
same,Potency,[13],inactive
same,Potency,[14],inactive
same,Potency,[15],inactive
same,Potency,[16],inactive
same,Potency,[17],inactive
Cc1cccc(C)c1,Potency,[1],inactive
same,Potency,[2],inactive
same,outcome,[3],inactive
same,Potency,[4],inactive
same,Potency,[18],inactive
same,"activity change, positive = activation",[19]; at 92.4 µM (top of the series),-11.8% (inactive) and 5.13% (inactive)
same,Potency,[5],inactive
same,Potency,[6],inactive
same,Potency,[8],inactive
same,Potency,[9],inactive
same,Potency,[10],inactive
same,Potency,[11],inactive
same,max response,[12],-11.1% (inactive) and -3.52% (inactive) and 0.116% (inactive)
same,Potency,[13],inactive
same,Potency,[14],inactive
same,Potency,[15],inactive
same,Potency,[16],inactive
same,Potency,[17],inactive
same,Potency,[20],inactive
CC(=O)CC(c1ccccc1)c1c(O)c2ccccc2oc1=O (stereo unspecified),Potency,[1],inactive
same,Potency,[2],inactive
same,outcome,[3],inactive
same,Potency,[4],inactive
same,Potency,[5],inactive
same,Potency,[6],inactive
same,Potency,[7],inactive
same,Potency,[8],inactive
same,Potency,[9],inactive
same,Potency,[10],inactive
same,Potency,[11],inactive
same,max response,[12],5.95% (inactive) [middle of 4 runs]
same,Potency,[13],inactive
same,Potency,[14],inactive
same,Potency,[15],inactive
same,Potency,[16],inactive
same,Potency,[17],inactive
CC1(C)O[C@@H]2C[C@H]3[C@@H]4CCC5=CC(=O)C=C[C@]5(C)[C@@]4(F)[C@@H](O)C[C@]3(C)[C@]2(C(=O)CO)O1,Potency,[1],inactive
same,Potency,[2],inactive
same,outcome,[3],inactive
same,Potency,[4],inactive
same,Potency,[18],inactive
same,"activity change, positive = activation",[19]; at 42.5 µM (top of the series),-6.5% (inactive)
same,"activity change, positive = activation",[19]; at 92.4 µM (top of the series),-23.9% (inactive) and -13.8% (inactive)
same,Potency,[5],inactive
same,Potency,[6],inactive
same,Potency,[8],inactive
same,Potency,[9],inactive and 9.52 µM (active)
same,Potency,[10],inactive
same,Potency,[11],inactive
same,max response,[12],-22.1% (inactive) and -11.6% (inactive) and -2.14% (inactive)
same,Potency,[14],inactive
same,Potency,[15],inactive
same,Potency,[16],inactive
same,Potency,[17],inactive
C=C(C)C(=O)OCC(C)O (stereo unspecified),Potency,[1],inactive
same,Potency,[2],inactive
same,outcome,[3],inactive
same,Potency,[4],inactive
same,Potency,[5],inactive
same,Potency,[6],inactive
same,Potency,[8],inactive
same,Potency,[9],inactive
same,Potency,[10],inactive
same,Potency,[11],inactive
same,max response,[12],1.34% (inactive) and 8.53% (inactive) and -3.84% (inactive)
same,Potency,[13],inactive
same,Potency,[14],inactive
same,Potency,[15],inactive
same,Potency,[16],inactive
same,Potency,[17],inactive
COc1ccc2c(c1)c(CC(=O)O)c(C)n2C(=O)c1ccc(Cl)cc1,Potency,[1],inactive
same,Potency,[2],inactive
same,outcome,[3],inactive
same,Potency,[4],inactive
same,Potency,[18],30.8 µM (active) and inactive
same,"activity change, positive = activation",[19]; at 42.5 µM (top of the series),-11.8% (inactive)
same,"activity change, positive = activation",[19]; at 92.4 µM (top of the series),-34.2% (inactive) and -25.5% (inactive)
same,Potency,[5],inactive
same,Potency,[6],inactive
same,Potency,[8],inactive
same,Potency,[9],inactive
same,Potency,[10],inactive
same,Potency,[11],inactive
same,max response,[12],-7.62% (inactive) and 0.0637% (inactive)
same,Potency,[13],inactive
same,Potency,[14],inactive
same,Potency,[15],inactive
same,Potency,[16],inactive
same,Potency,[17],inactive
Cc1ncc([N+](=O)[O-])n1C,Potency,[1],inactive
same,Potency,[2],inactive
same,outcome,[3],inactive
same,Potency,[4],inactive
same,Potency,[18],inactive
same,"activity change, positive = activation",[19]; at 42.5 µM (top of the series),5.13% (inactive)
same,"activity change, positive = activation",[19]; at 92.4 µM (top of the series),5.9% (inactive) and -0.499% (inactive)
same,Potency,[5],inactive
same,Potency,[6],inactive
same,Potency,[7],inactive
same,Potency,[8],inactive
same,Potency,[9],inactive
same,Potency,[10],inactive
same,Potency,[11],inactive
same,max response,[12],6.42% (inactive) and -0.882% (inactive) and 0.401% (inactive)
same,Potency,[13],inactive
same,Potency,[14],inactive
same,Potency,[15],inactive
same,Potency,[16],inactive
same,Potency,[17],inactive
NC1CCCCC1,Potency,[1],inactive
same,Potency,[2],inactive
same,outcome,[3],inactive
same,Potency,[4],inactive
same,Potency,[5],inactive
same,Potency,[6],inactive
same,Potency,[8],inactive
same,Potency,[9],inactive
same,Potency,[10],inactive
same,Potency,[11],inactive
same,max response,[12],1.81% (inactive) [middle of 4 runs]
same,Potency,[13],inactive
same,Potency,[14],inactive
same,Potency,[15],inactive
same,Potency,[16],inactive
same,Potency,[17],inactive
O=c1[nH]cnc2c1ncn2[C@H]1CC[C@@H](CO)O1,Potency,[1],inactive
same,Potency,[2],inactive
same,outcome,[3],inactive
same,Potency,[4],inactive
same,Potency,[18],inactive
same,"activity change, positive = activation",[19]; at 42.5 µM (top of the series),4.94% (inactive)
same,"activity change, positive = activation",[19]; at 92.4 µM (top of the series),7.43% (inactive) and 1.63% (inactive)
same,Potency,[5],inactive
same,Potency,[6],inactive
same,Potency,[7],inactive
same,Potency,[8],inactive
same,Potency,[9],inactive
same,Potency,[10],inactive
same,Potency,[11],inactive
same,max response,[12],9.2% (inactive) and 0.925% (inactive) and -0.369% (inactive)
same,Potency,[13],inactive
same,Potency,[14],inactive
same,Potency,[15],inactive
same,Potency,[16],inactive
same,Potency,[17],inactive
CCCCCCc1ccc(O)cc1O,Potency,[1],inactive
same,Potency,[2],inactive
same,outcome,[3],inactive
same,Potency,[4],113 µM (active) and 101 µM (active)
same,Potency,[18],inactive
same,"activity change, positive = activation",[19]; at 42.5 µM (top of the series),2.16% (inactive)
same,"activity change, positive = activation",[19]; at 92.4 µM (top of the series),-16.7% (inactive) and -6.89% (inactive)
same,Potency,[5],inactive
same,Potency,[6],21.9 µM (active) and 9.77 µM (active)
same,Potency,[7],inactive
same,Potency,[8],inactive
same,Potency,[9],49.1 µM (active) and 49 µM (active) and inactive
same,Potency,[10],19.6 µM (active) and 11 µM (active)
same,Potency,[11],inactive
same,Potency,[12],19.6 µM (active) and 12.3 µM (active)
same,Potency,[14],inactive and 43.6 µM (active) and 21.3 µM (active)
same,Potency,[15],inactive
same,Potency,[16],49.1 µM (active) and 38.9 µM (active) and 21.3 µM (active)
same,Potency,[17],49.1 µM (active) and 38.9 µM (active) and 19 µM (active)
Cn1c(=O)c2c(ncn2C)n(C)c1=O,Potency,[1],inactive
same,Potency,[2],inactive
same,outcome,[3],inactive
same,Potency,[4],inactive
same,Potency,[18],61.9 µM (active) and inactive
same,"activity change, positive = activation",[19]; at 42.5 µM (top of the series),0.592% (inactive)
same,"activity change, positive = activation",[19]; at 92.4 µM (top of the series),-33.2% (inactive) and 0.518% (inactive)
same,Potency,[5],inactive
same,Potency,[6],inactive
same,Potency,[7],inactive
same,Potency,[8],inactive
same,Potency,[9],inactive
same,Potency,[10],inactive
same,Potency,[11],inactive
same,max response,[12],-15% (inactive) and -0.566% (inactive) and 6.55% (inactive)
same,Potency,[13],inactive
same,Potency,[14],inactive
same,Potency,[15],inactive
same,Potency,[16],inactive
same,Potency,[17],inactive

# From PubChem BioAssay (Tox21)
